# Screens: PubChem, several laboratories
# Shown are actives, neighbours in structure and some others; about 5.7% of the full set was active somewhere.
# Myeloid diff MLP: compounds promoting myeloid differentiation. ER-HoxA9 myeloid progenitors, lysozyme-GFP differentiation, flow cytometry. calls only at 10 µM. 360,000 compounds, 1% hits. AID 624256;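 active = normalized GFP-positive differentiation at or above the plate's own cutoff, the solvent-only control mean plus 3 SD; inconclusive = no clear call, values can overlap the other calls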;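 also: cells exposed to compound for four days before flow analysis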
# rCAG binder-1: molecules binding r(CAG) RNA repeats. inhibition, % at 3 µM. 370,000 compounds, 1.3% hits. r(CAG) RNA repeat, TO-PRO-1 dye displacement fluorescence;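 active = inhibition above the plate cutoff, the mean of all test compounds on that plate plus 3 SD, cut at about 35% in these data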;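 also: 0% = DMSO alone and 100% = 100 µM mitoxantrone as full dye displacement; higher means more dye released from RNA so lower well fluorescence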
# NR3A LBD binder: NR3A (human) ligand-binding domain modulation; Tm shift relative to glycine control, % at 25 µM; AID 1259313; 340,000 compounds, 2.5% hits; NR3A LBD differential scanning fluorimetry, Tm shift; 0% = protein alone, 100% = glycine-bound protein;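 active = melting temperature shift of at least 10% of the positive control shift, at one fixed dose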
# MPTP block: blocks calcium-induced mitochondrial swelling | isolated mouse mitochondria, Ca2+ swelling absorbance, 30 min | inhibition, % at 10 µM | 360,000 compounds, 1.4% hits;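 active = inhibition of 50% or more, scaled per plate between neutral and stimulator controls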;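 also: 0% = DMSO wells given calcium and 100% = 1 mM EGTA wells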
# FAS-TE inh: FAS thioesterase (human) inhibition. recombinant FAS-TE, OMFH fluorogenic substrate, fluorescence endpoint. P49327. inhibition, % at 15 µM. 360,000 compounds, 0.67% hits;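 active = compounds whose normalised, plate-corrected inhibition of enzyme fluorescence in the single-dose primary screen is 50% or more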;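 also: 0% = DMSO with enzyme and 100% = substrate without enzyme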
# Target sequence (P49327 whole entry, looked up): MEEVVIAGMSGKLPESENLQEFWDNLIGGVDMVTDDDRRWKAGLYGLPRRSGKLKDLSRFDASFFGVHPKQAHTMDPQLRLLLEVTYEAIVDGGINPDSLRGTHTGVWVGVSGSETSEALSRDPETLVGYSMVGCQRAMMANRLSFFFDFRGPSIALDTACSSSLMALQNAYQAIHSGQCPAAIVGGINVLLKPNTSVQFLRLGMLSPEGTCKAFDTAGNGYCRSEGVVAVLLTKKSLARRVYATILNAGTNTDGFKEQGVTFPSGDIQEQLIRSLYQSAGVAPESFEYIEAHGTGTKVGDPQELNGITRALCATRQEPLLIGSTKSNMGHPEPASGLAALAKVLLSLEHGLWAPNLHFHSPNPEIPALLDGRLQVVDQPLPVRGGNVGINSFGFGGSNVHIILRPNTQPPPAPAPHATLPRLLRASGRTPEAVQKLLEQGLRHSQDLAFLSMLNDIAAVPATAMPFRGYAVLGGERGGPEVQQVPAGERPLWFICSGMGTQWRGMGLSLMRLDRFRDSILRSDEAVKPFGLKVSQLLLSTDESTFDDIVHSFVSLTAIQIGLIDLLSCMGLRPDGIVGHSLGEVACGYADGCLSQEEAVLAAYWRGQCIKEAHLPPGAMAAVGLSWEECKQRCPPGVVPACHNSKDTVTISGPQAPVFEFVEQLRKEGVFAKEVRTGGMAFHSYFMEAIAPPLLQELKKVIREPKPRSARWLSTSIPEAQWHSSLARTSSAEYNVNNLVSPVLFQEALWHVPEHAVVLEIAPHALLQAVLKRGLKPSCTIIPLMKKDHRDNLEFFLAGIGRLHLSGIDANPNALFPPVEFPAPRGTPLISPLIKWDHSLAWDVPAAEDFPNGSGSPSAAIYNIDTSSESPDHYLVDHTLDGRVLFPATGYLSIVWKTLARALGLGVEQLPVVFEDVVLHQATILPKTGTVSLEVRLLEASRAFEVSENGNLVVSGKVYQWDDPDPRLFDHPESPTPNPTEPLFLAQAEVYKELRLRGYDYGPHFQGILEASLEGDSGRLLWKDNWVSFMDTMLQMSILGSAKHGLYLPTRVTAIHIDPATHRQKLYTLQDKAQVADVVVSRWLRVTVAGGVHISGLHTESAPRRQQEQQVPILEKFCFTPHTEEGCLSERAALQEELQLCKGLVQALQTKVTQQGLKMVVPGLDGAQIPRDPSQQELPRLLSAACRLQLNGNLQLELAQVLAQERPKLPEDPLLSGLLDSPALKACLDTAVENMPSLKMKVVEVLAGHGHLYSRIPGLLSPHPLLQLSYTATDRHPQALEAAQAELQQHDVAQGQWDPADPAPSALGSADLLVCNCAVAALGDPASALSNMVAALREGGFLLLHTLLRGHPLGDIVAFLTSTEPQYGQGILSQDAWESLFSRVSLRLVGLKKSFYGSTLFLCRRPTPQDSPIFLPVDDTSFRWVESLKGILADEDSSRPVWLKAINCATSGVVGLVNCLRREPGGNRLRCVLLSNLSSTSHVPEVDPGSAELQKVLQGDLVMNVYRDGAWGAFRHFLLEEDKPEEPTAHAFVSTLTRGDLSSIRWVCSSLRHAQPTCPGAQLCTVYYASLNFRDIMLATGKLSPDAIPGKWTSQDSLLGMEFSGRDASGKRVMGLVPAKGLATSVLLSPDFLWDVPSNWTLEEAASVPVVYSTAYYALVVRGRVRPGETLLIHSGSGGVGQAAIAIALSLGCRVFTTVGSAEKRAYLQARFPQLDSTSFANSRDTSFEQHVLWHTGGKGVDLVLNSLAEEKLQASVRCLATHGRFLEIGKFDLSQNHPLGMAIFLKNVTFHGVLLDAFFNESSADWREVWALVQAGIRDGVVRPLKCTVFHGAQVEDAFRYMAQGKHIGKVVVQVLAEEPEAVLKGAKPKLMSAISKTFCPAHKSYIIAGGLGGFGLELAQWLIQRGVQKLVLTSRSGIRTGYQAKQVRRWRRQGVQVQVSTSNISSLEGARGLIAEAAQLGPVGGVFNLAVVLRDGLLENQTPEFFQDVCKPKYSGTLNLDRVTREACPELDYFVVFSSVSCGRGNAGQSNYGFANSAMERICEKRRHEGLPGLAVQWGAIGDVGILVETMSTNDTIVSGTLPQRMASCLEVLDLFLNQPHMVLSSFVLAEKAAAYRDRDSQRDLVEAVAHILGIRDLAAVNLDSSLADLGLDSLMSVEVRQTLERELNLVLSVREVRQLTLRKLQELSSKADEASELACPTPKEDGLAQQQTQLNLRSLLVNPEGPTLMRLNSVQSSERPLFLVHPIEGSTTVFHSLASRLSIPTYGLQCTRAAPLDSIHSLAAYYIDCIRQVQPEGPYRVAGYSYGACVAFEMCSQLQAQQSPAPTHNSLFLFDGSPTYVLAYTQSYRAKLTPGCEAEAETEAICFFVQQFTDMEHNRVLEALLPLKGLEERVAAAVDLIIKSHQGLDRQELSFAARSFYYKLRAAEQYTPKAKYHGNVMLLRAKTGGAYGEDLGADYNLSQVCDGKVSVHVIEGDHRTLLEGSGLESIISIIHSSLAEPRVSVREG
# rCAG bind conf: r(CAG) RNA repeat binding, confirmation. shares compounds with rCAG binder-1. TO-PRO-1 dye displacement fluorescence. inhibition, % at 3 µM. 4,300 compounds, 70% hits;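 active = inhibition above a per-plate cutoff, the mean inhibition of sample wells plus 3 SD, cut at about 35% in these data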;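 also: loss of TO-PRO-1 fluorescence as compound displaces dye from 1x1 AA loop RNA; 0% = DMSO only wells and 100% = 100 µM mitoxantrone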
# DNA CAG counter: counter-screen for rCAG RNA binders: DNA CAG dye complex inhibitors | inhibition, % at 3 µM | 4,300 compounds, 94% hits | shares compounds with rCAG binder-1 | d(CAG) DNA oligo TO-PRO-1 dye displacement, fluorescence | AID 652068;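 active = inhibition above its plate's cutoff, the mean test-well inhibition plus 3 SD, cut at about 4.8% in these data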;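 also: 0% = DNA dye mix with DMSO and 100% = 100 µM mitoxantrone; hits displace the dye from DNA and so lower well fluorescence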
# DNA CAG DR: disrupts DNA CAG TO-PRO-1 complex in dose response. 250 compounds, 20% hits. DNA CAG/GTC duplex TO-PRO-1 dye displacement fluorescence. shares compounds with rCAG binder-1. AID 686960. IC50, µM; in the data active = IC50 below about 10 µM
# dCAG TOPRO ctr: counter-screen for rCAG binders: DNA CAG TO-PRO-1 complex inhibitors, late stage | IC50, µM | shares compounds with rCAG binder-1 | AID 720649 | 30 compounds, 80% hits | d(CAG) DNA duplex TO-PRO-1 dye displacement, fluorescence
# rCAG binder-2: r(CAG) repeat RNA binding, TO-PRO-1 displacement | 30 compounds, 100% hits | shares compounds with rCAG binder-1 | r(CAG) RNA TO-PRO-1 dye displacement, fluorescence | IC50, µM
# * hit, by the source's call; i = inactive; ? = inconclusive; nt = no result shown. Unless noted, no rule for the calls is given here.
SMILES,Myeloid diff MLP,rCAG binder-1,NR3A LBD binder,MPTP block,FAS-TE inh,rCAG bind conf,DNA CAG counter,others
CN(C)CCCNS(=O)(=O)c1ccc(N2CCC(c3ccc(Cl)cc3)=N2)cc1,nt,14,nt,nt,nt,nt,nt,
CCc1nnc(NS(=O)(=O)c2ccc(N=Cc3c(C)[nH]n(-c4cccc(Cl)c4)c3=O)cc2)s1,i,53*,20*,10,10,86*,63*,
O=C(O)/C(=C\c1ccc(C(F)(F)F)cc1)c1ccc(S(=O)(=O)N2CCCC2)s1,i,37*,0,1,-1,25,5.5*,
Cc1cc(C)nc(OC(C(=O)O)C(OCCc2ccccc2)(c2ccc(F)cc2)c2ccc(F)cc2)n1 (configuration not stated),i,36*,1,1,4,49*,11*,
COc1ccc(N(Cc2ccccc2)S(=O)(=O)c2cc(C(=O)O)ccc2Cl)cc1,i,53*,2,2,-9,42*,8.9*,
CCN=c1scc(C)n1/N=C/c1ccc(O)c(O)c1O,i,38*,-1,7,-7,49*,19*,
C=CCN1CC(COCc2ccccc2)OCCS1(=O)=O (configuration not stated),nt,1,nt,nt,nt,nt,nt,
N#C/C(=C1/C(=O)Nc2ccc(Br)cc21)c1ccccn1,i,6,4,0,-9,nt,nt,
Cc1nc(SCCc2nc3ccccc3[nH]2)c2oc3ccccc3c2n1,i,2,-1,0,-5,nt,nt,
O=C(O)CCCCCn1c(O)c(C=C2N=c3ccccc3=N2)sc1=S,i,83*,-5,2,-8,65*,29*,DNA CAG DR=i;dCAG TOPRO ctr=2.4*;rCAG binder-2=0.98*
O=C(NC1CCCC1)c1cccc2c1C(=O)c1ccc(Cl)cc1S2(=O)=O,i,2,0,1,-3,nt,nt,
COc1ccc(C(=O)N2CCC(CCC(=O)Nc3cccc(C)c3)CC2)cc1,i,-8,0,0,-1,nt,nt,
COc1ccc(NC(=O)CSc2sc3c(O)cc(=O)[nH]c3c2C#N)c(OC)c1,i,63*,-7,0,1,27,13*,
CCOC(=O)[C@@]12CCCC=C1N(CCc1ccc(Cl)cc1)C(=O)[C@H]2CC(=O)NCC12CC3CC(CC(C3)C1)C2,nt,9,nt,nt,nt,nt,nt,
CCn1cc(CN2CCC(C(=O)Nc3ccc(Oc4ccccc4F)cc3)CC2)c(C)n1,i,-9,0,1,-2,nt,nt,
CC1(C)OC(=O)C2=C(CC(CCc3ccccc3)OC2c2ccc(F)cc2)O1 (configuration not stated),nt,3,nt,nt,nt,nt,nt,
O=C(N/N=C/c1ccc([N+](=O)[O-])o1)c1cn(-c2ccccc2)nc1-c1ccccc1,i,39*,13*,6,-10,19,10*,
COc1ccc([C@@H]2CC=C(C(=O)O)[C@H](c3ccc(F)cc3)N2S(=O)(=O)c2ccccc2C)cc1,i,59*,1,-2,-5,45*,13*,
O=C(O)CN1C(=O)/C(=C/c2ccccc2Cl)Oc2ccccc21,i,39*,1,1,-4,35*,7.3*,
COC(=O)c1cc2c(c3c4cc(F)ccc4n(S(=O)(=O)c4ccccc4)c13)C(=O)N(Cc1ccco1)C2,nt,24,nt,nt,nt,nt,nt,
CCOC(=O)[C@@]12CCC3=C1N(CCC3)C(=O)[C@H](CC(=O)N1CCCCC1)C2,nt,2,nt,nt,nt,nt,nt,
COCc1ccc(CN2CCCC(C(=O)Nc3ccc(-c4cscn4)cc3)C2)o1 (configuration not stated),i,-2,0,1,-4,nt,nt,
N#Cc1c(Cl)nsc1NN,i,92*,-5,1,-3,22,4.8*,
O=C(O)c1cccc(CSc2nc(-c3ccc(Cl)cc3)cc(C(F)(F)F)n2)c1,i,68*,-3,-2,-18,71*,33*,DNA CAG DR=i
CC1(C(=O)NS(=O)(=O)c2cccc(Cl)c2)CCN1C(=O)c1ccccc1CCc1ccccc1 (configuration not stated),i,61*,nt,1,-3,60*,22*,
SMILES,Myeloid diff MLP,rCAG binder-1,NR3A LBD binder,MPTP block,FAS-TE inh,rCAG bind conf,DNA CAG counter,others
COc1cccc(/C=C2/C(=O)NN(c3ccc(C)c(C)c3)C2=O)c1,i,72*,-3,-1,-3,34,9.5*,
COc1ccc(NC(=O)c2ccccc2[N+](=O)[O-])cc1,i,2,-3,0,-11,nt,nt,
O=C(O)/C(=C\c1ccc(Br)cc1)c1ccc(S(=O)(=O)N2CCCCC2)s1,i,47*,-7,6,20,67*,25*,DNA CAG DR=i;dCAG TOPRO ctr=8.3*;rCAG binder-2=2.8*
Cc1c(CCC(=O)NCCC(=O)O)c(=O)oc2c(C)c3oc4c(c3cc12)CCCC4,i,42*,0,0,-7,38*,10*,
COc1ccc(Br)c2oc(S)cc(=O)c12,i,41*,-3,2,3,25,7.6*,
O=C(NCC1CCCO1)c1sc(=S)n2c1[nH]c(=O)c1ccc(C(=O)N3CCCCC3)cc12 (configuration not stated),i,81*,-6,2,5,84*,40*,
COc1cc(OC)cc(-c2c(-c3cccs3)c3cc(Br)ccc3n2C)c1,i,40*,-4,-1,13,10,9.3*,
CCOCCC(=O)Nc1ccc2c(c1)c(=O)n(C)n2CC=C(C)C,i,0,nt,1,-5,nt,nt,
CC(=O)C1=CCN(C)CC1,nt,2,nt,nt,nt,nt,nt,
CCCNC(=O)C1(C)CCCN(Cc2cccs2)C1 (configuration not stated),i,-1,nt,-1,-8,nt,nt,
Cc1noc(NS(=O)(=O)c2ccc(NC(=O)c3cc(-c4ccccc4Cl)nc4ccccc34)cc2)c1C,i,83*,0,0,2,75*,34*,DNA CAG DR=8.5*
CCN=C1NC(c2ccc(Cl)cc2)C(C(=O)OC)=C(C)N1Cc1cccc(C(F)(F)F)c1 (configuration not stated),nt,6,nt,nt,nt,nt,nt,
O=C(Nc1sc2c(c1C(=O)O)CCCC2)c1cccs1,i,19,0,4,-6,nt,nt,
Cc1cccc(/C=C/C(=O)c2cc(Br)ccc(=O)c2O)c1,i,45*,-1,-19,8,56*,24*,
O=C(NC(=S)Nc1ccc(N2CCOCC2)c(Cl)c1)C(c1ccccc1)c1ccccc1,i,7,-2,3,30,nt,nt,
COCCCn1c(=O)/c(=C\c2cccc(OC)c2OC)s/c1=C(/C#N)C(=O)Nc1ccc(C(=O)O)cc1,i,52*,10,2,3,73*,34*,
